# Whole data set: some 9,900 sequences, median “r (bound/input frequency ratio)” near 0.7, cut for the highest 2% near 6.5. Only a selection was taken, and the highest values are over-represented in it overall.
# B1: ENSMUSG00000061578.309|Ksr2 (ssRNA)
# RNA: GGGAGUUCUACAGUCCGACGAUCGCUUCGAUAUCCGCAUGCUAAAGUAAGAGAGGAGAGAGCCAGGGAGGGCUGAAGCUCUGGGACCCUGAAGUGUCCCCCGGGAACUGGGACUCACUCAUCUUCUCCUGUUUGUAGCUCAAUGACCCAGUGGGUCACAGUUCUAGGCGCUCCAAGGAAGCCAGGGGAGGGGGACUCCUCAGGAAGGAGUGACCAGUCACCUGCCUCCCAGGGUUCUGCCUUGCCCUUAAGCUAGGGUCCUUCAAGCAUCCACAGACUUAGAGUGUGGUGGUAACAUGCUUGUCUCUUGCGGUCGCACUAGUGUGGAAUUCUCGGGUGUCAAGG
# B2: ENSMUSG00000032194.287|Kank2 (ssRNA)
# RNA: GGGAGUUCUACAGUCCGACGAUCGCUUCGAUAUCCGCAUGCUAGUGGACGGAUGAGUGUGGGGUGGGUGGAUGGAUAAAUGAGCAAUGGAUGAGAAACUGGGUUGGCUGGUGGGUAGAUGUCAUGAUGGAGUCUUUGCACGUGUAUGAAACAGAAAACCAAACUUCAGGACAGACAGCUGCUGGUGUCUCUGGAUGCUCACAGCCUAGGGCACAUUUGAAAGGUCGUGCUCUGAGCUGAGCCCUGAGUUCCAGCCUUGUAGCCAGCAAGGGAGUUUAUUUAAGGUUCUGGAAGCAUCAGCUAUCUCUUGCGGUCGCACUAGUGUGGAAUUCUCGGGUGUCAAGG
# B3: ENSMUSG00000032194.282|Kank2 (ssRNA)
# RNA: GGGAGUUCUACAGUCCGACGAUCGCUUCGAUAUCCGCAUGCUAGGAUGGAUGGACAGGUGGGUGGAUGGAUGGGUGGACGGAUGAGUGUGGGGUGGGUGGAUGGAUAAAUGAGCAAUGGAUGAGAAACUGGGUUGGCUGGUGGGUAGAUGUCAUGAUGGAGUCUUUGCACGUGUAUGAAACAGAAAACCAAACUUCAGGACAGACAGCUGCUGGUGUCUCUGGAUGCUCACAGCCUAGGGCACAUUUGAAAGGUCGUGCUCUGAGCUGAGCCCUGAGUUCCAGCCUUGUAGCCAGCAAGGGAGCUCUUGCGGUCGCACUAGUGUGGAAUUCUCGGGUGUCAAGG
# B4: ENSMUSG00000032194.281|Kank2 (ssRNA)
# RNA: GGGAGUUCUACAGUCCGACGAUCGCUUCGAUAUCCGCAUGCUAAUGAAUGGAUGGAUGGACAGGUGGGUGGAUGGAUGGGUGGACGGAUGAGUGUGGGGUGGGUGGAUGGAUAAAUGAGCAAUGGAUGAGAAACUGGGUUGGCUGGUGGGUAGAUGUCAUGAUGGAGUCUUUGCACGUGUAUGAAACAGAAAACCAAACUUCAGGACAGACAGCUGCUGGUGUCUCUGGAUGCUCACAGCCUAGGGCACAUUUGAAAGGUCGUGCUCUGAGCUGAGCCCUGAGUUCCAGCCUUGUAGCCAGCACUCUUGCGGUCGCACUAGUGUGGAAUUCUCGGGUGUCAAGG
# B5: ENSMUSG00000032194.229|Kank2 (ssRNA)
# RNA: GGGAGUUCUACAGUCCGACGAUCGCUUCGAUAUCCGCAUGCUAUCAAGUCUCCCUGUCGUAUCCAGAUCACAGCUGAACCCACUGGGCCUUGGCGCCAAACCUCAGCAGGGCAGCAUUGAGACUCAUGGACUAAAGGAAAGUGUUCACUCUUCUAGACAAGUGGGUCUCUUGGUUUGAUGGAGUCUUACUCCGCUUGAGUUUUGUAGAAGGGGUUUGUCUAAGGCAUAGAGGCUUGGUUGGCAUAAGAAAAUAAGAUGGACAGAUGGAUGGGUGGAUGGAUGGAUGGCUGAUUGAGUGGGUGGCUCUUGCGGUCGCACUAGUGUGGAAUUCUCGGGUGUCAAGG
# B6: ENSMUSG00000028439.221|Fam219a (ssRNA)
# RNA: GGGAGUUCUACAGUCCGACGAUCGCUUCGAUAUCCGCAUGCUAAGCUCCUAAGCAAUUCCCAGGCUUCUCUAGGGCUUCAGUUCUCACAACUGGAAAAUAAAGAGUAGCUGACAUCACCGACAGAGUCUUUUCAUACCAGAAGGAAUUUCUUCACAGGAGUUUCUGCAAAAGACUAUGACAUCUGUGUGUCUGUGGUCUCACGAGGUACCUGGAGGUGUAUGUGCACGGACAUGGGAAGUACGUGAAGAUUUAUUUCGGGAAAAGUGGUGUGUGUGUAGCUGUACUGGGUGUCAUGUAUGCUGCUCUUGCGGUCGCACUAGUGUGGAAUUCUCGGGUGUCAAGG
# B7: ENSMUSG00000032194.230|Kank2 (ssRNA)
# RNA: GGGAGUUCUACAGUCCGACGAUCGCUUCGAUAUCCGCAUGCUACUCCCUGUCGUAUCCAGAUCACAGCUGAACCCACUGGGCCUUGGCGCCAAACCUCAGCAGGGCAGCAUUGAGACUCAUGGACUAAAGGAAAGUGUUCACUCUUCUAGACAAGUGGGUCUCUUGGUUUGAUGGAGUCUUACUCCGCUUGAGUUUUGUAGAAGGGGUUUGUCUAAGGCAUAGAGGCUUGGUUGGCAUAAGAAAAUAAGAUGGACAGAUGGAUGGGUGGAUGGAUGGAUGGCUGAUUGAGUGGGUGGGUGGGUCUCUUGCGGUCGCACUAGUGUGGAAUUCUCGGGUGUCAAGG
# B8: ENSMUSG00000032194.289|Kank2 (ssRNA)
# RNA: GGGAGUUCUACAGUCCGACGAUCGCUUCGAUAUCCGCAUGCUAGUGUGGGGUGGGUGGAUGGAUAAAUGAGCAAUGGAUGAGAAACUGGGUUGGCUGGUGGGUAGAUGUCAUGAUGGAGUCUUUGCACGUGUAUGAAACAGAAAACCAAACUUCAGGACAGACAGCUGCUGGUGUCUCUGGAUGCUCACAGCCUAGGGCACAUUUGAAAGGUCGUGCUCUGAGCUGAGCCCUGAGUUCCAGCCUUGUAGCCAGCAAGGGAGUUUAUUUAAGGUUCUGGAAGCAUCAGCUAUGACCCAAAGCACCUCUUGCGGUCGCACUAGUGUGGAAUUCUCGGGUGUCAAGG
# B9: ENSMUSG00000032194.283|Kank2 (ssRNA)
# RNA: GGGAGUUCUACAGUCCGACGAUCGCUUCGAUAUCCGCAUGCUAAUGGACAGGUGGGUGGAUGGAUGGGUGGACGGAUGAGUGUGGGGUGGGUGGAUGGAUAAAUGAGCAAUGGAUGAGAAACUGGGUUGGCUGGUGGGUAGAUGUCAUGAUGGAGUCUUUGCACGUGUAUGAAACAGAAAACCAAACUUCAGGACAGACAGCUGCUGGUGUCUCUGGAUGCUCACAGCCUAGGGCACAUUUGAAAGGUCGUGCUCUGAGCUGAGCCCUGAGUUCCAGCCUUGUAGCCAGCAAGGGAGUUUAUUCUCUUGCGGUCGCACUAGUGUGGAAUUCUCGGGUGUCAAGG
# B10: ENSMUSG00000028439.219|Fam219a (ssRNA)
# RNA: GGGAGUUCUACAGUCCGACGAUCGCUUCGAUAUCCGCAUGCUAGCAUUCUCCCUGAGCUCCUAAGCAAUUCCCAGGCUUCUCUAGGGCUUCAGUUCUCACAACUGGAAAAUAAAGAGUAGCUGACAUCACCGACAGAGUCUUUUCAUACCAGAAGGAAUUUCUUCACAGGAGUUUCUGCAAAAGACUAUGACAUCUGUGUGUCUGUGGUCUCACGAGGUACCUGGAGGUGUAUGUGCACGGACAUGGGAAGUACGUGAAGAUUUAUUUCGGGAAAAGUGGUGUGUGUGUAGCUGUACUGGGUGCUCUUGCGGUCGCACUAGUGUGGAAUUCUCGGGUGUCAAGG
# B11: ENSMUSG00000028439.220|Fam219a (ssRNA)
# RNA: GGGAGUUCUACAGUCCGACGAUCGCUUCGAUAUCCGCAUGCUAUCCCUGAGCUCCUAAGCAAUUCCCAGGCUUCUCUAGGGCUUCAGUUCUCACAACUGGAAAAUAAAGAGUAGCUGACAUCACCGACAGAGUCUUUUCAUACCAGAAGGAAUUUCUUCACAGGAGUUUCUGCAAAAGACUAUGACAUCUGUGUGUCUGUGGUCUCACGAGGUACCUGGAGGUGUAUGUGCACGGACAUGGGAAGUACGUGAAGAUUUAUUUCGGGAAAAGUGGUGUGUGUGUAGCUGUACUGGGUGUCAUGUCUCUUGCGGUCGCACUAGUGUGGAAUUCUCGGGUGUCAAGG
# B12: ENSMUSG00000032194.228|Kank2 (ssRNA)
# RNA: GGGAGUUCUACAGUCCGACGAUCGCUUCGAUAUCCGCAUGCUAGUCCUCUCAAGUCUCCCUGUCGUAUCCAGAUCACAGCUGAACCCACUGGGCCUUGGCGCCAAACCUCAGCAGGGCAGCAUUGAGACUCAUGGACUAAAGGAAAGUGUUCACUCUUCUAGACAAGUGGGUCUCUUGGUUUGAUGGAGUCUUACUCCGCUUGAGUUUUGUAGAAGGGGUUUGUCUAAGGCAUAGAGGCUUGGUUGGCAUAAGAAAAUAAGAUGGACAGAUGGAUGGGUGGAUGGAUGGAUGGCUGAUUGAGUCUCUUGCGGUCGCACUAGUGUGGAAUUCUCGGGUGUCAAGG
# B13: ENSMUSG00000032194.288|Kank2 (ssRNA)
# RNA: GGGAGUUCUACAGUCCGACGAUCGCUUCGAUAUCCGCAUGCUAGGAUGAGUGUGGGGUGGGUGGAUGGAUAAAUGAGCAAUGGAUGAGAAACUGGGUUGGCUGGUGGGUAGAUGUCAUGAUGGAGUCUUUGCACGUGUAUGAAACAGAAAACCAAACUUCAGGACAGACAGCUGCUGGUGUCUCUGGAUGCUCACAGCCUAGGGCACAUUUGAAAGGUCGUGCUCUGAGCUGAGCCCUGAGUUCCAGCCUUGUAGCCAGCAAGGGAGUUUAUUUAAGGUUCUGGAAGCAUCAGCUAUGACCCACUCUUGCGGUCGCACUAGUGUGGAAUUCUCGGGUGUCAAGG
# Target: TDP-43 (Homo sapiens, UniProt Q13148 1-414)
# Sequence (Q13148 whole entry): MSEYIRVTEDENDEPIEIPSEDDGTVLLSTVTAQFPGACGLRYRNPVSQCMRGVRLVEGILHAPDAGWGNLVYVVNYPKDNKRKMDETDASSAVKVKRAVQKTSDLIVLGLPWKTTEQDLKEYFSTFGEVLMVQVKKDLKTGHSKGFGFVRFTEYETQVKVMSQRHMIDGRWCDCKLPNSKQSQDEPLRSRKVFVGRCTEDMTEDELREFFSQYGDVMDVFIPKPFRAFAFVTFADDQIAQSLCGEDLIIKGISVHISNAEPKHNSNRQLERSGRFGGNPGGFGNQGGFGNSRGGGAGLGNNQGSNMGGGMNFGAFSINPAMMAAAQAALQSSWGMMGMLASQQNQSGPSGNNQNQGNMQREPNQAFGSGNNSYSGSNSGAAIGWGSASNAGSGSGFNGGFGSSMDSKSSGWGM
# Assay: RNA Bind-n-Seq with designed 260-mer pool; 25 mM Tris-HCl, 150 mM KCl, 3 mM MgCl2, BSA (printed 500 mg/mL), 20 units/mL SUPERase IN; pH not stated; 500 nM RNA pool, 1 h, 4 C; TDP-43 5, 50, 500 nM; high values mean tight binding
# Conditions: protein: recombinant; tags: SBP (GST cleaved off with PreScission; pGEX-GST-SBP)
# How it was run: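 An in vitro-transcribed pool of 260-nt 3′ UTR oligos (500 nM) was incubated for 1 h at 4 °C with recombinant SBP-tagged TDP-43 at 5, 50 or 500 nM held on streptavidin beads. The buffer contained 25 mM Tris-HCl, 150 mM KCl, 3 mM MgCl2, BSA and SUPERase IN. Biotin-eluted bound RNA was sequenced, and binding, R, is each oligo's normalized read abundance in the bound sample over that in input.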
row,Binder,binding signal
1,B1,1.33 R (bound/input frequency ratio)
2,B2,5.94 R (bound/input frequency ratio)
3,B3,6.52 R (bound/input frequency ratio)
4,B4,6.24 R (bound/input frequency ratio)
5,B5,4.54 R (bound/input frequency ratio)
6,B6,2.59 R (bound/input frequency ratio)
7,B7,4.66 R (bound/input frequency ratio)
8,B8,3.69 R (bound/input frequency ratio)
9,B9,3.66 R (bound/input frequency ratio)
10,B10,1.85 R (bound/input frequency ratio)
11,B11,6.53 R (bound/input frequency ratio)
12,B12,7.26 R (bound/input frequency ratio)
13,B13,6.68 R (bound/input frequency ratio)

# — publication PMC12864922, “TDP-43 directly inhibits mRNA accumulation in neurites through modulation of mRNA stability”
